Reference: PubChem BioAssay (NCI)
The panel holds about 79,000 compounds, 15% with a hit somewhere; the sample as a whole holds those more often. Calls of active or inactive are those of the source. Cut-off read from the data, not from the text of the source: active = growth inhibition above about 70%; inactive = the rest.

Experiments:
[1] = NCI Yeast Anticancer Drug Screen. Data for the wt1 strain (AID 149);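 note: 0% = growth of vehicle-treated wt1 cultures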; settings: S. cerevisiae wt1 strain (SPY 50644) growth inhibition, hits give high values
Method in brief: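 Growth inhibition read against vehicle controls after compound exposure of the wt1 yeast strain.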

[2] = NCI Yeast Anticancer Drug Screen. Data for the rad50EPP+ strain (AID 151);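 note: 0% = growth of vehicle-treated control cultures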; settings: S. cerevisiae rad50 mutant strain, hits give high values
Method in brief: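 Genetically defined yeast (rad50EPP+, DNA damage repair alteration) is grown with compound, and inhibition of growth is expressed relative to vehicle-treated controls.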

[3] = NCI Yeast Anticancer Drug Screen. Data for the mgt1 strain (AID 153); settings: S. cerevisiae mgt1 mutant growth inhibition, hits give high values
Method in brief: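 In the mgt1 strain, test compounds were added and growth inhibition was determined relative to vehicle-treated controls.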

[4] = NCI Yeast Anticancer Drug Screen. Data for the rad50 strain (AID 155);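 note: 0% = growth of vehicle-only cultures of the same strain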; settings: S. cerevisiae rad50 strain growth inhibition, hits give high values
Method in brief: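 Readout: growth inhibition relative to vehicle-treated cultures. Compound exposure was carried out in a genetically defined yeast strain deficient in DNA damage repair.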

[5] = NCI Yeast Anticancer Drug Screen. Data for the mec2-1 strain (AID 157); settings: S. cerevisiae mec2-1 strain, hits give high values
Method in brief: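 Each compound was tested on mec2-1 yeast, a strain altered in DNA damage repair or cell cycle control. Growth inhibition is reported relative to vehicle.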

[6] = NCI Yeast Anticancer Drug Screen. Data for the rad14 strain (AID 159);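 note: 0% = growth of vehicle-treated control cultures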; settings: S. cerevisiae rad14 strain growth inhibition, hits give high values
Method in brief: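 Growth inhibition vs vehicle controls; genetically altered yeast strain (DNA damage repair defect) treated with test compounds.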

[7] = NCI Yeast Anticancer Drug Screen. Data for the sgs1 mgt1 strain (AID 161);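 note: 0% = growth of cultures given vehicle only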; settings: S. cerevisiae sgs1 mgt1 strain, hits give high values
Method in brief: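 Genetically altered yeast, compound exposure, growth inhibition relative to vehicle.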

[8] = NCI Yeast Anticancer Drug Screen. Data for the CLN2oe strain (AID 163);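 note: 0% = growth of vehicle-only control cultures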; settings: S. cerevisiae CLN2oe strain, hits give high values
Method in brief: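 First, the altered yeast strain was treated with each compound; second, its growth was measured; finally, inhibition was derived by comparison with vehicle controls.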

[9] = NCI Yeast Anticancer Drug Screen. Data for the cln2 rad14 strain (AID 165);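 note: 0% = growth equal to vehicle treated cultures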; settings: S. cerevisiae cln2 rad14 strain, hits give high values
Method in brief: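 Test compounds were added to cln2 rad14 yeast cultures; inhibition of growth was then determined by comparison with vehicle treatment.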

[10] = NCI Yeast Anticancer Drug Screen. Data for the bub3 strain (AID 167); settings: S. cerevisiae bub3 mutant strain, hits give high values
Method in brief: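 Readout: yeast growth inhibition, expressed relative to vehicle-only wells. The test organism is a mutant strain from a panel with lesions in DNA repair or checkpoint genes.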

[11] = NCI Yeast Anticancer Drug Screen. Data for the wt2 strain (AID 169);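 note: 0% = growth of vehicle-treated yeast cultures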; settings: S. cerevisiae wt2 strain growth inhibition, hits give high values
Method in brief: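 The panel's yeast strains carry defined changes in DNA repair or cell cycle genes. Each strain is grown with compound, and growth loss is scored relative to vehicle.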

[12] = NCI Yeast Anticancer Drug Screen. Data for the mlh1 strain (AID 171);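 note: 0% = growth of vehicle-treated control cultures of the same strain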; settings: S. cerevisiae mlh1 strain growth inhibition, hits give high values
Method in brief: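 Inhibition values reflect reduced yeast growth in the presence of compound, referenced to vehicle controls, using a strain chosen for its alteration in DNA repair or cell cycle control.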

[13] = NCI Yeast Anticancer Drug Screen. Data for the sgs1 strain (AID 173);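 note: 0% = growth of vehicle-only control cultures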; settings: S. cerevisiae sgs1 mutant, hits give high values
Method in brief: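 Vehicle-treated cultures served as reference for growth inhibition of a yeast strain altered in DNA damage repair or cell cycle control after compound exposure.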

[14] = NCI Yeast Anticancer Drug Screen. Data for the mlh1 rad18 strain (AID 175); settings: S. cerevisiae mlh1 rad18 strain growth inhibition, hits give high values
Method in brief: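 Inhibition values reflect reduced growth of mutant yeast versus vehicle-treated controls following compound exposure; the mutations affect DNA damage repair.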

[15] = NCI Yeast Anticancer Drug Screen. Data for the rad18 strain (AID 177); settings: S. cerevisiae rad18 mutant growth inhibition, hits give high values
Method in brief: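 Steps: expose repair-mutant yeast to compound; measure growth; express as inhibition relative to vehicle control.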

[16] = at 5.0 µM (retest, dose inferred, filed as 0.5)
[17] = at 50.0 µM (retest, dose inferred, filed as 5.0)

Measured: growth inhibition

c1ccc(-c2ccnc3c2ccc2c(-c4ccccc4)ccnc23)cc1
inactive: [1]; at 1.2 µM 5% | [1]; at 3.7 µM -4% | [1]; at 11.0 µM 9% | [2]; at 1.2 µM 2% | [2]; at 3.7 µM -4% | [2]; at 11.0 µM 22% | [3]; at 1.2 µM 10% | [3]; at 3.7 µM -9% | [3]; at 11.0 µM 63% | [4]; at 1.2 µM 7% | [4]; at 3.7 µM 13% | [4]; [16] 2% | [4]; at 11.0 µM 67% | [5]; at 1.2 µM 22% | [5]; at 3.7 µM 24% | [5]; [16] -31% | [5]; at 11.0 µM 53% | [6]; at 1.2 µM -6% | [6]; at 3.7 µM -17% | [6]; at 11.0 µM 54% | [7]; [16] 23% | [8]; at 1.2 µM -8% | [8]; at 3.7 µM -20% | [8]; at 11.0 µM 50% | [9]; [16] 48% | [10]; at 1.2 µM 24% | [10]; at 3.7 µM 27% | [10]; [16] 11% | [10]; at 11.0 µM 60% | [11]; at 1.2 µM 0% | [11]; at 3.7 µM -3% | [11]; at 11.0 µM 11% | [12]; at 1.2 µM -7% | [12]; at 3.7 µM -8% | [12]; at 11.0 µM 46% | [13]; at 1.2 µM 12% | [13]; at 3.7 µM 11% | [13]; at 11.0 µM 62% | [14]; [16] -32% | [15]; at 1.2 µM 9% | [15]; at 3.7 µM 12% | [15]; at 11.0 µM 49%
active: [1]; at 33.0 µM 97% | [1]; at 100.0 µM 97% | [2]; at 33.0 µM 97% | [2]; at 100.0 µM 97% | [3]; at 33.0 µM 98% | [3]; at 100.0 µM 97% | [4]; at 33.0 µM 98% | [4]; [17] 97% | [4]; at 50.0 µM 91.2% | [4]; at 100.0 µM 97% | [5]; at 33.0 µM 99% | [5]; [17] 98% | [5]; at 50.0 µM 92.8% | [5]; at 100.0 µM 96% | [6]; at 33.0 µM 98% | [6]; at 100.0 µM 97% | [7]; [17] 97% | [7]; at 50.0 µM 92.1% | [8]; at 33.0 µM 98% | [8]; at 100.0 µM 98% | [9]; [17] 96% | [9]; at 50.0 µM 92% | [10]; at 33.0 µM 98% | [10]; [17] 96% | [10]; at 50.0 µM 90.3% | [10]; at 100.0 µM 97% | [11]; at 33.0 µM 98% | [11]; at 100.0 µM 97% | [12]; at 33.0 µM 98% | [12]; at 100.0 µM 98% | [13]; at 33.0 µM 98% | [13]; at 100.0 µM 96% | [14]; [17] 97% | [14]; at 50.0 µM 90.3% | [15]; at 33.0 µM 98% | [15]; at 100.0 µM 97%

COc1cc(C(=O)/C=C/c2ccccc2O)ccc1O
active: [2]; at 3.7 µM 89% | [2]; at 11.0 µM 99% | [2]; at 33.0 µM 99% | [2]; at 100.0 µM 98% | [3]; at 3.7 µM 84% | [3]; at 11.0 µM 98% | [3]; at 33.0 µM 99% | [3]; at 100.0 µM 98% | [4]; at 11.0 µM 98% | [4]; at 33.0 µM 98% | [4]; [17] 98% | [4]; at 50.0 µM 93.2% | [4]; at 100.0 µM 98% | [5]; at 3.7 µM 78% | [5]; [16] 80% | [5]; at 11.0 µM 99% | [5]; at 33.0 µM 98% | [5]; [17] 99% | [5]; at 50.0 µM 94.4% | [5]; at 100.0 µM 98% | [6]; at 11.0 µM 99% | [6]; at 33.0 µM 98% | [6]; at 100.0 µM 98% | [7]; [17] 98% | [7]; at 50.0 µM 94.4% | [8]; at 11.0 µM 99% | [8]; at 33.0 µM 99% | [8]; at 100.0 µM 98% | [9]; [17] 98% | [9]; at 50.0 µM 92.8% | [10]; [16] 76% | [10]; at 11.0 µM 99% | [10]; at 33.0 µM 99% | [10]; [17] 97% | [10]; at 50.0 µM 94.2% | [10]; at 100.0 µM 98% | [11]; at 11.0 µM 99% | [11]; at 33.0 µM 99% | [11]; at 100.0 µM 98% | [12]; at 11.0 µM 99% | [12]; at 33.0 µM 99% | [12]; at 100.0 µM 98% | [13]; at 11.0 µM 99% | [13]; at 33.0 µM 99% | [13]; at 100.0 µM 99% | [14]; [16] 79% | [14]; [17] 98% | [14]; at 50.0 µM 91.8% | [15]; at 11.0 µM 98% | [15]; at 33.0 µM 98% | [15]; at 100.0 µM 98%
inactive: [2]; at 1.2 µM 11% | [3]; at 1.2 µM 9% | [4]; at 1.2 µM 10% | [4]; at 3.7 µM 32% | [4]; [16] 33% | [5]; at 1.2 µM -7% | [6]; at 1.2 µM -6% | [6]; at 3.7 µM 62% | [7]; [16] -4% | [8]; at 1.2 µM 19% | [8]; at 3.7 µM 42% | [9]; [16] 42% | [10]; at 1.2 µM -20% | [10]; at 3.7 µM 53% | [11]; at 1.2 µM -24% | [11]; at 3.7 µM 50% | [12]; at 1.2 µM 1% | [12]; at 3.7 µM 62% | [13]; at 1.2 µM 8% | [13]; at 3.7 µM 26% | [15]; at 1.2 µM 1% | [15]; at 3.7 µM 47%

Cc1c(C(=O)C(=O)c2ccccc2)c(C)c(C(=O)C(=O)c2ccccc2)c(C)c1C(=O)C(=O)c1ccccc1
inactive: [1]; at 1.2 µM 0% | [1]; at 3.7 µM 1% | [1]; at 11.0 µM -1% | [1]; at 33.0 µM -4% | [1]; at 100.0 µM -5% | [2]; at 1.2 µM 0% | [2]; at 3.7 µM -1% | [2]; at 11.0 µM -3% | [2]; at 33.0 µM -5% | [2]; at 100.0 µM -17% | [3]; at 1.2 µM -2% | [3]; at 3.7 µM -2% | [3]; at 11.0 µM -5% | [3]; at 33.0 µM -21% | [3]; at 100.0 µM -9% | [4]; at 1.2 µM -11% | [4]; at 3.7 µM -21% | [4]; [16] 11% | [4]; at 11.0 µM -29% | [4]; at 33.0 µM -12% | [4]; at 50.0 µM 54.1% | [4]; at 100.0 µM -19% | [5]; at 1.2 µM -2% | [5]; at 3.7 µM 1% | [5]; [16] 18% | [5]; at 11.0 µM -1% | [5]; at 33.0 µM -3% | [5]; at 50.0 µM 61.4% | [5]; at 100.0 µM -11% | [7]; [16] -5% | [8]; at 1.2 µM 1% | [8]; at 3.7 µM -5% | [8]; at 11.0 µM -5% | [8]; at 33.0 µM -10% | [8]; at 100.0 µM -13% | [9]; at 50.0 µM 63.1% | [10]; at 1.2 µM -2% | [10]; at 3.7 µM 0% | [10]; at 11.0 µM -2% | [10]; at 33.0 µM -8% | [10]; at 50.0 µM 56.4% | [10]; at 100.0 µM -16% | [11]; at 1.2 µM -3% | [11]; at 3.7 µM -1% | [11]; at 11.0 µM -4% | [11]; at 33.0 µM -6% | [11]; at 100.0 µM -10% | [12]; at 1.2 µM 1% | [12]; at 3.7 µM 1% | [12]; at 11.0 µM 1% | [12]; at 33.0 µM -3% | [12]; at 100.0 µM -8%
active: [4]; [17] 86% | [5]; [17] 90% | [7]; [17] 86% | [7]; at 50.0 µM 75.7% | [9]; [16] 94% | [9]; [17] 84% | [10]; [16] 97% | [10]; [17] 91%
